“And” between values parts separate entries of the source, which are not always exact repeats. Equal entries are not always repeated. In all, about 410,000 compounds went through this assay and about 2,400 (0.59%) were called active. Cut-off read from the data, not from the text of the source: active = max activation above about 30%; inactive = the rest. The list comes from a sample in which actives are over-represented; it also holds similar structures and randomly drawn compounds. The source holds several records for some structures; these can differ, active in one and inactive in another.

The target of the test is D(3) dopamine receptor (Homo sapiens) (UniProt P35462). Briefly: qHTS of D3 Dopamine Receptor Agonist: qHTS. Note: 0% is about no effect. Particulars: D3R DiscoveRx beta-arrestin cells, luminescence, 90 min; stronger effect = higher value. In outline: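 Cells at 1500/well, incubated overnight, then treated with pinned compounds (dopamine as control) for 90 min at 37 degrees C. DiscoveRx reagent added for 30 - 60 minutes at room temperature; luminescence read.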
Chain of D(3) dopamine receptor (Homo sapiens) (P35462 whole entry, looked up): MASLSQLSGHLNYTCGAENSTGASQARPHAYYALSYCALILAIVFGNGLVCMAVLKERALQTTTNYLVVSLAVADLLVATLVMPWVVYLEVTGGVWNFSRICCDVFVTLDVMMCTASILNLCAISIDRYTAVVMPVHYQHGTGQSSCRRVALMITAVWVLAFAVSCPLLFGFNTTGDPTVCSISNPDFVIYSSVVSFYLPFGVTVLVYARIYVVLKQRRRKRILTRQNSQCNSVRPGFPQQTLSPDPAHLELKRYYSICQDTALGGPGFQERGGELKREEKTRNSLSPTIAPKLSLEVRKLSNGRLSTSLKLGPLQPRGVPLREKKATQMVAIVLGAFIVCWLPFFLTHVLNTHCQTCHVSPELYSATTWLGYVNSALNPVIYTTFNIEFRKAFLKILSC
On the technique in general: Quantitative high-throughput screening tests each substance at several concentrations.
Take `Cc1ccccc1Nc1nc(N)nc(COC(=O)CCC(=O)c2ccc(F)cc2)n1`: the max activation is 2.22% (inactive).
To `COc1ccc2cc(CNc3ccc(OC)c(OC)c3)c(=O)n(CC(=O)Nc3ccccc3F)c2c1` belongs 2.84% (inactive).
In the case of `Cc1ccnc(SCCn2c(Br)nc3c2c(=O)[nH]c(=O)n3C)n1`, the max activation is 5.98% (inactive).
Turning to `COc1ccc(C(=O)NC2CCCc3c2cnn3-c2cccc(C)c2C)c(OC)n1` (stereo not drawn), the max activation is 48.2% (active).
The same measure for `Cc1ccc(C(=O)Nc2ccc(OCc3cc(=O)n4c5c(sc4n3)CCCC5)cc2)cc1`: -4.47% (inactive).
To `O=C(/C=C/c1cccc(F)c1)NC1CC1` belongs 7.01% (inactive); to `CC1=C(/C=C/C(C)=C/C=C/C(C)=C/C=C/C=C(C)/C=C/C=C(C)/C=C/C2=C(C)CCCC2(C)C)C(C)(C)CCC1`, -12.4% (inactive).
On to `Cc1ccc(-c2nc3cccc(C)n3c2Nc2ccc3c(c2)OCCO3)cc1`, for which the max activation was -6.45% (inactive).
The same measure for `COc1ccc(-c2noc(CSc3nnc(-c4ccccc4)n3-c3ccc(F)cc3)n2)c(OC)c1`: -1.45% (inactive).
As to `Oc1ccc(Cl)c2c1CCC2`, the max activation is -6.75% (inactive).
In the case of `CCCc1ccc(-c2c(C)sc(NC(=O)c3ccnn3C)c2C#N)cc1`, the max activation is 57.1% (active).
To `Cc1ccc(CNC(=O)C2CCCN2C(=O)NCc2ccccc2)cc1` (stereo not drawn) belongs 4.63% (inactive); to `NNc1nnc(Cc2ccncc2)c2ccccc12`, 4.9% (inactive); to `COc1ccc(-c2nc3cnccn3c2NC2CCCCC2)cc1-c1cccc(Cl)c1`, 7.25% (inactive) and 47.9% (active).
The same measure for `CCCCC(CC)CNC(=O)C1CCN(S(=O)(=O)c2cccc3nsnc23)CC1` (stereo not drawn): -12.4% (inactive).
Consider `O=C(CC[C@H]1O[C@@H](n2ccc(=O)[nH]c2=O)[C@H](O)[C@@H]1O)N[C@H](Cc1ccccc1)C(=O)NCc1ccco1`, for which the max activation was 13.5% (inactive).
To `Cc1ccc(CNC(=O)c2ccccc2CCc2ccccc2)cc1` belongs 31.4% (active); to `CCCCSc1ncnc2c1sc1nc(N3CCOCC3)c3c(c12)CCCC3`, -9.06% (inactive).
On to `CCC(=O)N1CCc2cc(S(=O)(=O)NC(C(=O)Nc3ccc(C(C)=O)cc3)C(C)C)ccc21` (stereo not drawn), for which the max activation was -16.2% (inactive).
Regarding `Cc1c(CC(=O)N2CCN(C(=O)C3COc4ccccc4O3)CC2)c(=O)oc2c(O)c(O)ccc12` (stereo not drawn), the max activation is 40.6% (active).
The same measure for `CCOC(=O)Cn1c(=O)n(-c2ccccc2OC)c2nc(-c3cccc(F)c3)nc(C(N)=O)c21`: 4.17% (inactive); for `CN(C)CCCSc1ccccc1NC(=O)/C=C/c1ccccc1`: -15.8% (inactive); for `N#CCSc1nc2ccc(N3CCOCC3)cc2c(=O)n1CCc1ccccc1`: 3.32% (inactive).
For the compound `COc1ccc(N)cc1NC(=O)CN1CCOCC1`, the max activation was 3.16% (inactive).
To `CCc1ccccc1NC(=O)CN(C)S(=O)(=O)c1ccc2c(c1)c(=O)n(C)c(=O)n2C` belongs -4.93% (inactive).
The same measure for `Cc1nn2c(=O)cc(COC(=O)CNC(=O)c3ccc(F)cc3)nc2s1`: -2.47% (inactive); for `COc1cc(C#Cc2ccc3cc(CCCO)oc(=O)c3c2)cc(OC)c1`: 41.1% (active).
To `O=C(COc1ccc(Cl)cc1Cl)NCCCNC(=O)c1cnccn1` belongs 5.48% (inactive); to `CCc1ccc(-n2nnc(-c3nc(-c4ccccc4)no3)c2C)cc1`, 6.45% (inactive).
For the compound `Cc1ccc(C(=O)Nc2cc3c(cc2N2CCCC2)n(C)c(=O)c(=O)n3C)cc1`, the max activation was -5.76% (inactive).
Turning to `Fc1ccc(-c2nn(-c3ccccc3Cl)c3c2cnc2ccccc23)cc1`, the max activation is 0.11% (inactive).
To `COc1ccccc1NC(=O)c1oc2ccccc2c1NC(=O)C(C)C` belongs 2.74% (inactive); to `COc1cc(-c2nnc(NC(=O)CS(=O)(=O)c3ccc(Cl)cc3)o2)cc(OC)c1OC`, -1.85% (inactive); to `COc1ccc(C(=O)COC(=O)c2c(C)noc2C)cc1Cl`, -4.54% (inactive).
To `COc1ccc(-c2nc3c(s2)CCc2onc(-c4ccc(Br)cc4)c2-3)cc1` belongs 31.5% (active).
For `Oc1ccccc1-c1nc2ccc(Cl)cn2c1Nc1ccc2c(c1)OCCO2`, the max activation was -2.82% (inactive).
Consider `CN(CC(=O)Nc1ccccc1F)S(=O)(=O)c1ccc2c(c1)c(=O)n(C)c(=O)n2C`, for which the max activation is 47.6% (active).
As to `O=C(O)CCCCC(=O)O`, the max activation was 2.29% (inactive).
For `CCc1cc2c(N3CCN(c4nnc(CC)s4)CC3)ncnc2s1`, the max activation is 13.8% (inactive).
For `Cc1cccc(N2CCN(C(=O)CCn3c(=O)c4cccn4c4cccnc43)CC2C)c1` (stereo not drawn), the max activation is 14.9% (inactive).
To `CC(C)(C)C(=O)OCc1nc(-c2ccc(O)c(O)c2)cs1` belongs 117% (active); to `Nc1ccccc1SC(C[N+](=O)[O-])c1ccccc1` (stereo not drawn), 0.396% (inactive); to `COc1ccc(CCNC(=O)c2cc(=O)c3c(C)cc(C)cc3o2)cc1OC`, 21.9% (inactive).
On to `Cc1ccc(CNC(=O)Cc2cn(C)c3ccccc23)cc1`, for which the max activation was -3.47% (inactive).
For `CCC(C)[C@@H](N)C(=O)O` (stereo partly drawn), the max activation is 1.21% (inactive).
Turning to `CCCCn1nc(C(=O)OCC(=O)Nc2sccc2C(N)=O)c2ccccc2c1=O`, the max activation was 39.2% (active).
The same measure for `COC(=O)c1ccccc1NC(=O)Cn1c(=O)n(-c2cccc(C(F)(F)F)c2)c(=O)c2c(C)c(C)sc21`: -14.9% (inactive).
`C[C@H](NC(=O)c1nc[nH]c1C(=O)N[C@@H](C)C(=O)OC(C)(C)C)C(=O)OC(C)(C)C`: the max activation is -3.39% (inactive).
The same measure for `Cc1cccc(NC(=O)c2nc[nH]c2C(=O)NCC(=O)OCc2ccccc2)c1`: 74.4% (active).
The same measure for `CCN(CC)S(=O)(=O)c1ccc2c(c1)N(CC(=O)NCC(C)c1ccccc1)C(=O)CO2` (stereo not drawn): -18.9% (inactive); for `COc1ccc(OC)c(-c2c(=O)n(OCc3ccccc3Br)c3ccccc3[n+]2[O-])c1`: -6.63% (inactive).
The same measure for `Cc1ccccc1Nc1nn2c(=O)c3ccc(C(=O)NCCc4ccc(Cl)cc4)cc3nc2s1`: 4.22% (inactive); for `Cc1ccc(-c2ncc(Cl)cc2-c2ccc(S(C)(=O)=O)cc2)cn1`: 3.29% (inactive).
As to `COc1ccc(OC)c(CCNC(=O)c2nn(C)c3c2CS(=O)(=O)c2ccccc2-3)c1`, the max activation was 2.65% (inactive).
The same measure for `O=C(c1ccc(Br)o1)N1CCN(CCOc2ccccc2)CC1`: 54.7% (active); for `Cc1cccc2c(=O)cc(CSc3ccccc3NC(=O)C(C)C)[nH]c12`: 3.87% (inactive).
Regarding `Cc1ccc2nc(CN3CCN(S(=O)(=O)c4ccc(C)c(C)c4)CC3)oc2c1`, the max activation was -11.8% (inactive).
As to `CCOc1ccc(Nc2oc(/C=C/c3ccc(F)cc3)nc2C#N)cc1`, the max activation was -13.3% (inactive).
Regarding `CCC(Cc1ccccc1)NS(=O)(=O)c1ccc2c(c1)NC(=O)CS2` (stereo not drawn), the max activation is 34.1% (active).
To `CCc1nc2c(cnn2-c2ccc(C)cc2)c(=O)n1-c1ccc(C)cc1` belongs 0.0293% (inactive); to `c1ccc2cc(C3=NCCN3)ccc2c1`, -15.2% (inactive).
To `C=C1C(=C/C=C2\CCC[C@]3(C)[C@@H]([C@H](C)CCCC(C)(C)O)CC[C@@H]23)C[C@@H](O)C[C@@H]1O` belongs 31.6% (active).
The same measure for `CC1(C)SC2C(NC(=O)COc3ccccc3)C(=O)N2C1C(=O)O` (stereo not drawn): 2.21% (inactive) and 6.06% (inactive).
In the case of `CCc1ccc(-n2c(=S)sc3c(=O)n(-c4ccccc4OC)c(=S)[nH]c32)cc1`, the max activation was 0.277% (inactive).
The same measure for `O=C(O)CCC(=O)O`: 17.7% (inactive); for `CNC(=O)c1[nH]cnc1C(=O)N[C@@H](CC(C)C)C(=O)OCc1ccccc1`: 15.1% (inactive); for `C[C@H](NC(=O)c1nc[nH]c1C(=O)NCC(=O)OC(C)(C)C)C(=O)OCc1ccccc1`: 48.3% (active).
The same measure for `N#CC(C(=O)c1ccc(S(=O)(=O)N2CCCCCC2)cc1)c1nc2ccccc2[nH]1` (stereo not drawn): 24% (inactive); for `CS(=O)(=O)N(Cc1ccc(Cl)cc1)c1ccc(C(=O)NCCSCc2ccco2)cc1`: 0.47% (inactive); for `O=C(CSc1ncc(S(=O)(=O)c2ccc(Br)cc2)c(=O)[nH]1)Nc1ccc2c(c1)OCCO2`: 0.197% (inactive).
On to `O=C(Cn1c(-c2cccs2)cc2ccccc21)NCCc1ccc(Cl)cc1`, for which the max activation was -7.79% (inactive).
As to `CC1(C)OC[C@@H](COC(=O)CCc2ccc(OC[C@@H](O)CNCCNC(=O)N3CCOCC3)cc2)O1`, the max activation was -23.2% (inactive) and -20.2% (inactive).
To `Cc1cccc2nc(CSc3nc4[nH]ncc4c(=O)n3-c3cccc(Cl)c3)cc(=O)n12` belongs 32.7% (active); to `O=C(Nc1ccon1)c1nc[nH]c1C(=O)NCc1ccccc1`, 12.3% (inactive); to `CCOC(=O)c1cc(OC(=O)c2ccccc2Cl)n(-c2ccccc2)n1`, -8.96% (inactive).
As to `CC(C)(C)OC(=O)N1CCC(c2c(C(=O)NCc3ccccn3)cnn2-c2ccc(F)cc2)CC1`, the max activation was -0.963% (inactive).
On to `Cc1ccc(C)c(N2CCN(Cc3nnc(-c4ccccc4)o3)CC2)c1`, for which the max activation is -22.5% (inactive).
For the compound `CC(C)CCNC(=O)c1cccnc1Sc1ccccc1`, the max activation is -0.291% (inactive).
The same measure for `Cc1ccc(CNC(=O)CCC(=O)N2Cc3ccccc3Oc3ncccc32)cc1`: -12% (inactive).
To `CCOc1cccc2sc(N3CCN(C(=O)C4CC4)CC3)nc12` belongs -4.91% (inactive); to `Cn1c(=O)[nH]c(=O)c2c1nc(Br)n2CCCCSc1nc2ccccc2o1`, 40.9% (active).
For the compound `COc1ccccc1N1CCN(c2ncnc3onc(-c4ccc(F)cc4)c23)CC1`, the max activation was -8.86% (inactive).
Take `CCC(=O)N1c2ccccc2CC1C(=O)N1CCN(c2ccccc2)CC1` (stereo not drawn): the max activation is 0.179% (inactive).
